Source: PubChem BioAssay (Tox21)
Records with an inconclusive call do not appear. Active and inactive are the calls of the source. Unless noted, the call rests on the fitted dose curve; in most records, active means well fitted curve in the direction sought with a large enough effect in the repeat runs; inconclusive means weak or mixed curves; inactive means no such curve, though single readings can be large; an effect the other way counts as inactive or inconclusive.

Tests used:
[1] = qHTS assay to identify small molecule agonists of the hypoxia (HIF-1) signaling pathway - cell viability counter screen (AID 1224844; calls by dose curve; further: nearly all actives have a fitted effect of over 50% in size)
Procedure, shortened: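 Multiplexed with the HRE beta-lactamase assay, this viability read used CellTiter-Glo luminescence (30 min, RT) on HRE-bla ME-180 cells treated 17 hrs with compounds in 0.5% dialyzed FBS medium.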

[2] = qHTS assay to identify small molecule agonists of H2AX (AID 1224845; active means well fitted activation curve with a large enough effect in the signal ratio in the repeat runs, not every such curve was filed as active; the % refers to the signal ratio)
Procedure, shortened: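 Wild-type CHO-K1 cells, plated overnight, exposed 3hr at 37C to 15 concentrations (0.76% DMSO final). Lysed, then HTRF anti-pH2AX (S139) cryptate and anti-H2AX-d2 antibodies, 24 hr room temperature; 665/620 nm emission read.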

[3] = qHTS assay to identify small molecule agonists of the hypoxia (HIF-1) signaling pathway (AID 1224846; active means well fitted activation curve with a large enough effect in the signal ratio in the repeat runs, not every such curve was filed as active; the % refers to the signal ratio)
Procedure, shortened: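 Hypoxia-pathway activation was scored as increased beta-lactamase from an HRE-controlled reporter in ME-180 cells; plated at 2,000 cells per well with 0.5% dialyzed FBS, they were exposed 17 hrs to compounds and then given CCF4-AM.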

[4] = qHTS assay to identify small molecule agonists of H2AX - cell viability counter screen (AID 1224847; calls by dose curve; further: top concentration of the series differs between compounds; nearly all actives have a fitted effect of over 30% in size)
Procedure, shortened: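 Quantitative HTS viability measurement: CHO-K1 wild-type cells in serum (10% FBS) medium, short 3 hr drug exposure at 37C with 0.76% DMSO, CellTiter-Glo luminescent detection.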

[5] = qHTS RealTime-Glo MT Cell Viability Assay in HepG2 cells - 24 hour (AID 1224867); further: nearly all actives have a fitted effect of over 50% in size
Procedure, shortened: (§1)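 Tox21 10K library screened in qHTS format on HepG2 cells carrying RealTime-Glo reagents. Compounds were added after a 5 h preincubation, and the luminescent signal from continuous culture was measured repeatedly during 40 h treatment.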

[6] = qHTS RealTime-Glo MT Cell Viability Assay in HEK293 cells - 32 hour (AID 1224868); further: nearly all actives have a fitted effect of over 50% in size; further: potency means the concentration at half of the fitted maximal effect
Procedure, shortened: (§2)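 Luminescence generated by NanoLuc from substrate produced by living HEK293 cells served as the viability signal. Each value reflects the reading at its stated time point during continuous 40 h compound exposure at 37 C.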

[7] = A CellTox Green Cytotoxicity Assay to monitor cytotoxicity in HEK293 cells - 0 hour (AID 1224869); further: nearly all actives have a fitted effect of over 50% in size; further: potency means the concentration at half of the fitted maximal effect
Procedure, shortened: (§3)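 Seeding of HEK293 cells together with cytotoxicity dye preceded a 5 h incubation at 37 C/5% CO2. Test compounds in DMSO were then added and fluorescence monitored across 40 h.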

[8] = qHTS RealTime-Glo MT Cell Viability Assay in HepG2 cells - 40 hour (AID 1224870); further: nearly all actives have a fitted effect of over 50% in size
Procedure, shortened: (§4)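 HepG2 cells (600/well) mixed with RealTime-Glo MT reagent, settled 5 h at 37 C/5% CO2 before compound addition. Nonlytic NanoLuc luminescence from viable-cell prosubstrate reduction read repeatedly during 40 h treatment at 37 C.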

[9] = A CellTox Green Cytotoxicity Assay to monitor cytotoxicity in HEK293 cells - 40 hour (AID 1224871); further: nearly all actives have a fitted effect of over 45% in size; further: potency means the concentration at half of the fitted maximal effect
Procedure, shortened: as §3

[10] = qHTS RealTime-Glo MT Cell Viability Assay in HEK293 cells - 16 hour (AID 1224872); further: nearly all actives have a fitted effect of over 50% in size; further: potency means the concentration at half of the fitted maximal effect
Procedure, shortened: as §2

[11] = qHTS RealTime-Glo MT Cell Viability Assay in HepG2 cells - 8 hour (AID 1224873); further: nearly all actives have a fitted effect of over 55% in size
Procedure, shortened: as §4

[12] = qHTS RealTime-Glo MT Cell Viability Assay in HEK293 cells - 40 hour (AID 1224874); conditions: RealTime-Glo luminescence; max response: hits give low values; further: nearly all actives have a fitted effect of over 50% in size; further: potency means the concentration at half of the fitted maximal effect
Procedure, shortened: (§5)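 Tox21 screen in HEK293 using RealTime-Glo MT chemistry, with cells and reagent co-dispensed. Luminescence proportional to viable cell number was captured at intervals during 40 h compound exposure at 37 C.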

[13] = A CellTox Green Cytotoxicity Assay to monitor cytotoxicity in HEK293 cells - 24 hour (AID 1224875); further: nearly all actives have a fitted effect of over 45% in size; further: potency means the concentration at half of the fitted maximal effect
Procedure, shortened: as §3

[14] = A CellTox Green Cytotoxicity Assay to monitor cytotoxicity in HepG2 cells - 16 hour (AID 1224876); further: nearly all actives have a fitted effect of over 45% in size; further: potency means the concentration at half of the fitted maximal effect
Procedure, shortened: (§6)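 Nonlytic assay: viable cells exclude the dye, so fluorescence scales with cell death. HepG2 at 600 cells/well, compounds added after 5 h, signal read across 40 h.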

[15] = qHTS RealTime-Glo MT Cell Viability Assay in HepG2 cells - 32 hour (AID 1224877); further: nearly all actives have a fitted effect of over 55% in size
Procedure, shortened: as §1

[16] = A CellTox Green Cytotoxicity Assay to monitor cytotoxicity in HepG2 cells - 24 hour (AID 1224878); further: nearly all actives have a fitted effect of over 45% in size; further: potency means the concentration at half of the fitted maximal effect
Procedure, shortened: as §6

[17] = A CellTox Green Cytotoxicity Assay to monitor cytotoxicity in HepG2 cells - 40 hour (AID 1224879); further: nearly all actives have a fitted effect of over 40% in size; further: potency means the concentration at half of the fitted maximal effect
Procedure, shortened: as §6

[18] = qHTS RealTime-Glo MT Cell Viability Assay in HEK293 cells - 0 hour (AID 1224880)
Procedure, shortened: as §5

[19] = qHTS assay to identify small molecule antagonists of the estrogen related receptor (ERR) signaling pathway from Tox21 library (AID 1224848); further: nearly all actives have a fitted effect of over 50% in size
Procedure, shortened: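 ERR reporter cell line (from NTP) seeded 2,000 cells/well, rested 6 h at 37 C/5% CO2, then pin-dosed with compounds in DMSO. After 18 h at 37 C, ONE-Glo added; luminescence read after 30 min at room temperature.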

[20] = qHTS assay to identify small molecule agonists of the estrogen related receptor (ERR) signaling pathway from Tox21 library (AID 1224849; calls by dose curve; further: nearly all actives have a fitted effect of over 15% in size); conditions: ERR reporter cell line, ONE-Glo luciferase, 18 h; at 92.4 µM (top of the series) unless noted
Procedure, shortened: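 Six hours post-seeding at 37 C/5% CO2, ERR cells receive DMSO-solubilised compounds; after 18 h at 37 C, ONE-Glo reagent is applied and luminescence recorded.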
On the % scale 0 is the no-effect control and ±100 the full control effect.

CCO[Si](CCCCl)(OCC)OCC
inactive: Potency [1] | Potency [2] | Potency [3] | Potency [4] | Potency [5] | Potency [6] | Potency [7] | Potency [8] | Potency [9] | Potency [10] | Potency [11] | max response [12] 0.203% | Potency [13] | Potency [14] | Potency [15] | Potency [16] | Potency [17] | Potency [18]

Cc1ccccc1S(=O)(=O)O
inactive: Potency [1] | Potency [2] | Potency [3] | Potency [4] | Potency [5] | Potency [6] | Potency [7] | Potency [8] | Potency [9] | Potency [10] | Potency [11] | max response [12] 3.84% | Potency [13] | Potency [14] | Potency [15] | Potency [16] | Potency [17] | Potency [18]

COc1ccc(C)cc1[N+](=O)[O-]
inactive: Potency [1] | Potency [2] | Potency [3] | Potency [4] | Potency [19] | activity change, positive = activation [20] 4.3% | Potency [5] | Potency [6] | Potency [7] | Potency [8] | Potency [9] | Potency [10] | Potency [11] | max response [12] -4.46% | Potency [13] | Potency [15] | Potency [16] | Potency [17] | Potency [18]

CCCCCCCC/C=C\CCCCCCCC(=O)OCC
inactive: Potency [1] | Potency [2] | Potency [3] | Potency [4] | Potency [19] | activity change, positive = activation [20] -11.5% | Potency [5] | Potency [6] | Potency [8] | Potency [9] | Potency [10] | Potency [11] | max response [12] 4.58% | Potency [13] | Potency [15] | Potency [16] | Potency [17] | Potency [18]

COc1ccc(-c2nc3ccc(C4=NNC(=O)CC4C)cc3[nH]2)cc1 (stereo unspecified)
active: Potency [6] 8.49 µM | Potency [10] 9.52 µM | Potency [12] 7.56 µM | Potency [17] 21.3 µM
inactive: Potency [1] | Potency [2] | Potency [3] | Potency [4] | Potency [19] | Potency [7] | Potency [8] | Potency [9] | Potency [11] | Potency [13] | Potency [15] | Potency [18]

CC(COCCO)OCCO (stereo unspecified)
inactive: Potency [1] | Potency [2] | Potency [3] | Potency [4] | Potency [19] | activity change, positive = activation [20] 0.277% | Potency [5] | Potency [6] | Potency [7] | Potency [8] | Potency [9] | Potency [10] | Potency [11] | max response [12] 4.24% | Potency [13] | Potency [14] | Potency [15] | Potency [17] | Potency [18]

c1cc(CCCc2ccncc2)ccn1
inactive: Potency [1] | Potency [2] | Potency [3] | Potency [4] | activity change, positive = activation [20] -26.9% | Potency [5] | Potency [6] | Potency [7] | Potency [8] | Potency [9] | Potency [10] | Potency [11] | max response [12] -17.4% | Potency [13] | Potency [14] | Potency [15] | Potency [16] | Potency [17] | Potency [18]

CC(=O)c1cccc([N+](=O)[O-])c1
inactive: Potency [1] | Potency [2] | Potency [3] | Potency [4] | Potency [5] | Potency [6] | Potency [7] | Potency [8] | Potency [9] | Potency [10] | Potency [11] | max response [12] 3.17% | Potency [13] | Potency [14] | Potency [15] | Potency [16] | Potency [17] | Potency [18]

ClCCOCCOCCCl
inactive: Potency [1] | Potency [2] | Potency [3] | Potency [4] | Potency [19] | activity change, positive = activation [20] 2.88% | Potency [5] | Potency [6] | Potency [7] | Potency [8] | Potency [10] | Potency [11] | max response [12] 5.38% | Potency [13] | Potency [15] | Potency [18]

CN1CCC(N(Cc2cccs2)c2ccccc2)CC1
active: Potency [13] 19 µM | Potency [16] 10.7 µM | Potency [17] 21.3 µM
inactive: Potency [1] | Potency [2] | Potency [3] | Potency [4] | Potency [19] | activity change, positive = activation [20] 0.685% [at 42.5 µM] | Potency [5] | Potency [8] | Potency [10] | Potency [11] | max response [12] -14.7% | Potency [15] | Potency [18]

Nc1ccc(S(=O)(=O)Nc2ccccc2)cc1
inactive: Potency [1] | Potency [2] | Potency [3] | Potency [4] | Potency [5] | Potency [6] | Potency [7] | Potency [8] | Potency [9] | Potency [10] | Potency [11] | max response [12] 0.381% | Potency [13] | Potency [14] | Potency [15] | Potency [16] | Potency [17] | Potency [18]

NC(=O)C(c1ccccc1)(c1ccccc1)[C@@H]1CCN(CCc2ccc3c(c2)CCO3)C1
inactive: Potency [1] | Potency [2] | Potency [3] | Potency [4] | Potency [19] | activity change, positive = activation [20] -1.44% [at 42.5 µM] | Potency [5] | Potency [8] | Potency [11] | Potency [15] | Potency [18]
active: Potency [7] 21.3 µM | Potency [9] 21.3 µM | Potency [13] 21.3 µM | Potency [14] 23.9 µM | Potency [17] 23.9 µM

CC(=O)[O][Al]
inactive: Potency [1] | Potency [2] | Potency [3] | Potency [4] | Potency [19] | activity change, positive = activation [20] 0.0434% | Potency [5] | Potency [6] | Potency [7] | Potency [8] | Potency [9] | Potency [10] | Potency [11] | max response [12] 3.87% | Potency [13] | Potency [14] | Potency [15] | Potency [16] | Potency [17] | Potency [18]
